Measurements as given in PubChem BioAssay AID1865 (National Center for Advancing Translational Sciences (NCATS), 2009).
The campaign covered roughly 280,000 compounds. About 540 (0.19%) were called active. Another 2% or so got no clear call; they are omitted. The full list was thinned out, with actives kept by preference. Unmarked numbers belong to inactive results. Calls follow the shape of the dose curve; as a rule, active = well fitted activation curve with a large enough effect; inconclusive = small, poorly fitted or top-dose-only effect; inactive = flat fitted curve, though single readings scatter.

assay: Quantitative High-Throughput Screen for Regulators of Epigenetic Control; details: murine LDR cells, GFP reporter derepression, 30 h; series mostly up to 53.9 µM; GFP activation: at the top concentration; also: nearly all actives have a fitted effect of over 60% in size; as to GFP activation: % of control where 0% means no effect
Outline: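 GFP-positive cell count by laser-scanning cytometry (objects 20–120 um) after 30 h, 37 C compound exposure of murine LDR cells; reporter is CMV-GFP integrated at a silenced locus, inducible by HDAC or DNMT inhibitors.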
Potency is read from the fitted curve at half-maximal effect.

Row | SMILES | GFP activation [%] | Potency
1 | CCOC(=O)CC(=O)CSc1nc(-c2ccccc2)cc(-c2ccc(Cl)cc2)c1C#N | 3.16 | 
2 | O=C(Nc1ccc(Br)cc1)c1cc2nc(-c3ccccc3)cc(-c3ccccc3)n2n1 | -1.59 | 
3 | Cc1ccc2nc(-c3ccccn3)cc(C(=O)Nc3ccc4c(c3)OCO4)c2c1 |  | 15.8 µM (active)
4 | COc1ccc(C(=O)Nc2cccc(C(=O)OCc3cc(=O)n4c5c(sc4n3)CCCC5)c2)cc1 | 3.53 | 
5 | Cc1ccc(NC(=O)c2cc(S(=O)(=O)NCCC3=CCCCC3)ccc2F)cc1C | -1.18 | 
6 | CC1=NN(Cc2ccccc2)C(=O)/C1=C/c1ccc(N(C)C)cc1 | -0.855 | 
7 | CCOC(=O)CC1C(=O)NCCN1c1nc2c(C)cccn2c(=O)c1/C=C1\SC(=S)N(C(C)CC)C1=O (stereo unspecified) |  | 7.08 µM (active)
8 | CCOC(=O)c1c(C)oc2ccc(N(C(=O)c3ccncc3)S(=O)(=O)c3ccc(CC)cc3)cc12 | 0 | 
9 | CCOCCCNC(=O)c1c(NC(=O)Cc2coc3c(C)c(C)ccc23)sc2c1CCC2 | -1.02 | 
10 | Cc1cccc(NC(=O)Cn2cc(S(=O)(=O)Cc3ccccc3Cl)c3ccccc32)c1 | 7.01 | 
11 | COc1ccc(CCNC(=O)c2cn(C)c3ccc(S(=O)(=O)N(C)C4CCCCC4)cc3c2=O)cc1OC | 1.22 | 
12 | Cc1ccc(SCC(=O)Nc2ccc3oc(-c4ccccc4F)nc3c2)cc1 | 16.1 | 
13 | COc1ccc(Cc2nc3ccc(C(=O)NCc4ccc(OC)cc4OC)cc3o2)cc1 | -1.69 | 
14 | O=C(c1cccs1)N1CCCC(c2nc(-c3ccc(F)cc3)no2)C1 (stereo unspecified) | -1.01 | 
15 | Cc1ccc(NC(=O)Cn2c(=O)n(-c3ccccc3)c(=O)c3c4c(sc32)CCCC4)cc1 | -1.77 | 
16 | O=C(/C=C/c1ccccc1)Nc1cc(-c2nc3cc(Cl)ccc3o2)ccc1Cl | 1.08 | 
17 | CCS(=O)(=O)c1ncc(N(Cc2ccc(F)cc2)Cc2ccco2)c(C(=O)Nc2cc(C)ccc2C)n1 | -2.39 | 
18 | Cn1c(C(=O)Nc2cccc(C(F)(F)F)c2)cc2c(=O)n3ccccc3nc21 | 2.82 | 
19 | CCN1C(=O)c2cccc3c(N)ccc1c23 | 0.901 | 
20 | COc1ccc(CNc2nc(-c3ccc(Cl)cc3)nn2S(=O)(=O)c2ccc(C)cc2)cc1 | 2.76 | 
21 | CC(C)(C)c1ccc(C(=O)NCC(c2ccc(Cl)cc2)N2CCOCC2)cc1 (stereo unspecified) | 1.61 | 
22 | CCN1/C(=C/c2ccc3ccc(C)cc3[n+]2CC)Sc2ccccc21 |  | 1.12 µM (active)

Row | SMILES | GFP activation [%] | Potency
23 | COc1cc(NC(=O)Cn2nc(-c3ccc(C)c(C)c3)ccc2=O)cc(OC)c1 | 0 | 
24 | CCCCCCc1cc2cc(-c3nnc(-c4ccccc4)o3)c(=O)oc2cc1O |  | 1.78 µM (active)
25 | CC(C)(C)c1ccc(C(=O)Nc2ccc3c(c2)CCCN3C(=O)c2cccs2)cc1 | -1.49 | 
26 | COc1ccc(Br)cc1/C=N/n1c(C)nnc1C | 4.97 | 
27 | COc1ccc(C2C(=O)N(C3CCCCCC3)CC(=O)N2CCc2ccc(Cl)cc2)cc1OC (stereo unspecified) | 0.873 | 
28 | Cn1cc(/C=C/c2nc3ccccc3c(=O)n2-c2cccc([N+](=O)[O-])c2)c2ccccc21 | 0.971 | 
29 | COc1ccc(CCn2cc3c(c2-c2ccc(Br)cc2)c(=O)n(C)c(=O)n3C)cc1OC | -2.56 | 
30 | CCC(Sc1nc2n[nH]c(C)c2c(=N)n1-c1ccccc1Cl)C(=O)N(CC)CC (stereo unspecified) | 0 | 
31 | COc1cc(OC)cc(C(=O)Nc2ccc3nc(Nc4cccc(C(F)(F)F)c4)cc(C)c3c2)c1 | -1.23 | 
32 | COc1ccc(OCCCn2c(C)nc3cc(C)c(C)cc32)cc1 | -0.78 | 
33 | Cc1ccc(Cl)cc1N1CCN(C(=O)c2cnc3c(-c4ccc(F)cc4)c(C)nn3c2C)CC1 | 0.833 | 
34 | CNC(=S)NNC(=O)c1oc2nc(-c3ccccc3)cc(-c3ccco3)c2c1N |  | 15.8 µM (active)
35 | COc1ccc(-c2cccc(NS(=O)(=O)c3cc(C)c(OC)c(C)c3C)c2)nn1 | 1.69 | 
36 | COc1ccc(C(=O)N2CCC(c3nc4ccccc4o3)CC2)cc1 | 0 | 
37 | CCN1CCN(c2ncnc3c2cnn3-c2ccc(C)c(C)c2)CC1 | 0 | 
38 | COc1cccc(CNCc2c(C(=O)O)n(Cc3ccc(C)cc3)c3cc(C)ccc23)c1OC | 2.35 | 
39 | COc1ccccc1CN1CCC(CNC(=O)c2cnn(-c3ccccc3Cl)c2C2CCN(C(=O)OC(C)(C)C)CC2)CC1 | -1.27 | 
40 | Cc1ccc(C)c(N2CCN(C(=O)Cn3nc(C)c4sc5ccccc5c4c3=O)CC2)c1 | -2.4 | 
41 | Cc1ccc(NC(=O)CSc2nc3ccccc3c3nc(CCn4cncc4C)nn23)cc1F | 11.5 | 
42 | CCOC(=O)c1c(S(=O)(=O)NCC(=O)Nc2ccc(Cl)c(C(F)(F)F)c2)c(C)n(C)c1C | -1.3 | 
43 | CCOC(=O)c1ccc(NC(=O)C2CCN(S(=O)(=O)c3ccc4c(c3)CCCC(=O)N4)CC2)cc1 | -1.27 | 
44 | C/[N+]([O-])=C\c1ccc([N+](=O)[O-])o1 | 0.0128 | 

Row | SMILES | GFP activation [%] | Potency
45 | Cc1ccc(NC(=O)CN2c3ccccc3S(=O)(=O)c3ccccc32)cc1F | 1.72 | 
46 | Cc1ccc(-c2cc(C(=O)N/N=C/C=C/c3ccco3)c3ccccc3n2)cc1C | 2.16 | 
47 | CCOC(=O)c1ccc(NC(=O)CSc2nc3c([nH]c4ccccc43)c(=O)n2C)cc1 | 11.1 | 
48 | CCOc1ccccc1C(=O)Nc1ccc2c(c1)N(C)C(=O)c1ccccc1S2 | 9.09 | 
49 | CCOC(=O)c1cccc(NC(=O)Cn2cnc3nc4c(cc3c2=O)CCCC4)c1 | -1.69 | 
50 | Cc1noc2ncnc(NCc3ccccc3Cl)c12 | 0 | 
51 | Nc1c(C(=O)c2cccs2)sc2nsc(SCCN3CCCCC3)c12 |  | 3.55 µM (active)
52 | O=C(CSc1ncc(S(=O)(=O)c2ccc(Br)cc2)c(=O)[nH]1)Nc1ccc2c(c1)OCCO2 | 0 | 
53 | COc1ccc(S(=O)(=O)c2c(Nc3cccc(Cl)c3)sc(C(=O)c3ccccc3)c2N)cc1 | 0 | 
54 | COc1cc(Cl)c(C)cc1NC(=O)CCc1nc2cccnc2n1Cc1cccs1 | -2 | 
55 | CCc1ccc(NC(=O)c2nn(-c3ccc(C)cc3)c(=O)n(C)c2=O)cc1 | 8.47 | 
56 | Cc1ccc(S(=O)(=O)N(CC(=O)Nc2ccc(Cl)cc2Cl)c2ccccc2C)cc1 | 1.91 | 
57 | CCCC(=O)Nc1cc(C(=O)NCc2ccc(OC)cc2)ccc1S(=O)(=O)c1ccc(Cl)cc1 | 1.06 | 
58 | COc1ccc(NC(=O)c2ccc3nc(CCc4ccccc4)oc3c2)c(OC)c1 | 1.69 | 
59 | O=S(=O)(NCC(c1ccccc1)N1CCc2ccccc21)c1ccccc1 (stereo unspecified) | -4.06 | 
60 | O=C(CSc1oc(-c2ccco2)nc1S(=O)(=O)c1ccccc1)c1ccc(Cl)cc1 | -0.954 | 
61 | CCc1ccc(CNCc2c(C(=O)O)n(Cc3ccc(F)cc3Cl)c3cc(OC)ccc23)cc1 | 0 | 
62 | Cc1cc(Nc2cccc(C(F)(F)F)c2)nc2ccc(NC(=O)c3ccc(=O)[nH]c3)cc12 | -0.401 | 
63 | CCOC(=O)CNC(=O)c1cc2c(=O)n3cccc(C)c3nc2s1 | -0.885 | 
64 | CC(C)(C)c1ccc(S(=O)(=O)N2CCN(C(=O)c3cc(-c4ccc(Br)cc4)n[nH]3)CC2)cc1 | 0 | 
65 | O=C(N/N=C/C=C/c1ccco1)c1cccs1 |  | 17.8 µM (active)
66 | CCCN(CCC)C(=O)Cn1c(=O)n(-c2ccc(Cl)cc2)c(=O)c2c3c(sc21)CCCCC3 | -0.0516 | 
